# Measurements as given in PubChem BioAssay AID2551 (National Center for Advancing Translational Sciences (NCATS), 2010).
# Out of some 310,000 compounds screened, about 17,000 (5.5%) were called active. Not shown: some 11% with an inconclusive outcome. The call rests on the fitted dose curve; in most records, active means well fitted inhibition curve with a large enough effect; inconclusive means small, poorly fitted or top-dose-only effect, or effect the other way; inactive means no such curve, though single readings can be large or run the other way. The sample as a whole holds a higher share of actives than the screen did.
# Target: Nuclear receptor ROR-gamma (Mus musculus) (UniProt P51450)
# Assay: qHTS for inhibitors of ROR gamma transcriptional activity; further: nearly all actives have a fitted effect of over 60% in size
# Details: Drosophila S2 Gal4-RORgamma UAS-luciferase reporter, 20 h; series mostly up to 53.6 µM; activity change, negative = inhibition: at the top concentration
# Excerpt: NIH Molecular Libraries Probe Production Network [MLPCN] NIH Chemical Genomics Center [NCGC] MLPCN Grant: R03 DA026211-01 Assay Provider: Dan Littman, New York University Assay Overview: The retinoic acid-related orphan receptor (ROR) gamma is a transcription factor that has a central role in the differentiation of Th17 cells, a subset of T helper cells that secrete the inflammatory cytokines IL-17, IL-17F, and IL-22. Th17 cells have been implicated in graft versus host disease, autoimmune disease and asthma. ROR gamma is induced in naive T helper cells in the presence of TGF-beta combined with IL-6, IL-21, or IL-23, and thereafter directs the expression of the Th17 lineage cytokines. To study the mechanism of action of ROR gamma, an insect cell-based assay was screened. This Drosophila Schneider cell line was stably transfected with two vectors: a gene expressing a fusion of the Gal4 DNA binding domain and ROR gamma transactivation domain under the control of the metallothionine promoter and a Photinus luciferase reporter regulated by the Gal4 binding site enhancer, UAS. […] Small molecule inhibitors of ROR gamma activity are detected by a decrease in luciferase reporter activity.
# Assay Protocol Summary: For screening, 600 cells in 4 uL/well were dispensed into white solid 1536-well plates (Grenier) using a solenoid-based dispenser. Following transfer of 23 nL compound or DMSO vehicle by a pin tool, the plates were incubated 1 hr at ambient temperature, and 1 uL/well copper sulfate (700 uM final concentration) was added. The plates were centrifuged 15 s at 1000 RPM and incubated 20 hr at ambient temperature. After addition of 1.5 uL Photinus luciferase detection reagent, the plates were incubated 10 min at ambient temperature and then read by an ViewLux (Perkin Elmer) to detect luminescence. Keywords: NIH Roadmap, MLPCN, MLI, MLSMR, qHTS, NCGC, qHTS, nuclear hormone receptor, retinoic acid-related orphan receptor, ROR gamma
# On the % scale 0 is the no-effect control and ±100 the full control effect; potency means the concentration at half of the fitted maximal effect.
# Nuclear receptor ROR-gamma (Mus musculus), sequence (P51450 whole entry, looked up): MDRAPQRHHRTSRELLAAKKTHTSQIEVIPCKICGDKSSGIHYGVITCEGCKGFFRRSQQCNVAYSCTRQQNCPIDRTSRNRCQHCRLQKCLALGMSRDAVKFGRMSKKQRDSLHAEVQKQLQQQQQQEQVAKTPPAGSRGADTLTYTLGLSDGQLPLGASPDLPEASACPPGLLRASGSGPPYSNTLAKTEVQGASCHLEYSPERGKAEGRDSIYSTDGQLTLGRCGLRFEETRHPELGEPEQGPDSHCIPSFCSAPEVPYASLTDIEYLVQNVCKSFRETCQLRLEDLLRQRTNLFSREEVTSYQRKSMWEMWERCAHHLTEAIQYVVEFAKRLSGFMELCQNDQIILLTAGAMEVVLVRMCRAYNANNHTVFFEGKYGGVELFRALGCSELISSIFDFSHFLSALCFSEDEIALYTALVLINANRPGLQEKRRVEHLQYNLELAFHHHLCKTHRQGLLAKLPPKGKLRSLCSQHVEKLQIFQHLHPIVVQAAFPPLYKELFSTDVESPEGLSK
SMILES,"activity change, negative = inhibition",Potency
O=C(O)CCCn1c(=O)c2cccn2c2ccc(F)cc21,6.5% (inactive),–
C/C(=N\NC(=S)NCc1ccccc1)C1CCCCC1,–,0.224 µM (active)
CCC1(CC)Cc2ccccc2-c2nc(CCl)[nH]c(=O)c21,–,11.2 µM (active)
COc1ccc(-c2nc(CS(=O)(=O)CC(=O)NCc3cccc(Br)c3)c(C)o2)cc1,-4.95% (inactive),–
COc1ccc(OC)c(CCNC(=O)CCn2ccc3cc(S(=O)(=O)N4CCCC4)ccc32)c1,15.1% (inactive),–
CC(C)(C)Nc1c(N)c(=O)oc2ccccc12,13.4% (inactive),–
CCN(CC)S(=O)(=O)c1ccc(N2CCN(C)CC2)c(NC(=O)Nc2ccccc2F)c1,-26.7% (inactive),–
Cc1nc(-c2ccc(Cl)cc2)sc1C(=O)NN,-2.42% (inactive),–
COc1ccc(-n2cc(CN(C)Cc3n[nH]c(=O)[nH]3)c(-c3cccc(F)c3)n2)cc1,23% (inactive),–
CCOC(=O)c1c(NC(=O)/C=C/c2ccco2)sc(C)c1C,-29.3% (inactive),–
Cc1ccc(Oc2ccc3c(c2)C(=O)N(c2cccc4cccnc24)C3=O)cc1,-9.24% (inactive),–
N#Cc1ccccc1S(=O)(=O)N1CCN(C(=O)c2cc(-c3ccccc3)nn2-c2ccccc2)CC1,-11.5% (inactive),–
CCn1c(SCC(=O)Nc2ccc(C)cc2)nc2nc3c(cc2c1=O)CCCC3,–,10 µM (active)
CCn1c(/C=C/c2ccc([N+](=O)[O-])o2)nc2ccccc2c1=O,–,7.94 µM (active)
CCCc1cc(=O)[nH]c(SCC(=O)Nc2sc3c(c2C#N)CCCC3)n1,33.4% (inactive),–
COc1cccc2sc(N(CCCN(C)C)C(=O)CCS(=O)(=O)c3ccccc3)nc12,–,11.2 µM (active)
Cc1nc2nc(C)c(NS(=O)(=O)c3ccc(C(C)(C)C)cc3)c(=O)n2[nH]1,-9.88% (inactive),–
O=C(NCCCN1CCOCC1)C1CCCN(S(=O)(=O)N2CCCCC2)C1 (centres undefined),-11% (inactive),–
CCOc1ccccc1NC(=O)C12CC3CC(C1)CC(c1ccc(C)cc1)(C3)C2,8.47% (inactive),–
COc1ccc(C2CC(c3ccc([N+](=O)[O-])cc3)=NN2C(C)=O)cc1 (centres undefined),21.7% (inactive),–
CCCCN(C)CCCNC(=O)c1cc(-c2cccs2)nc2ccccc12,-15.9% (inactive),–
O=S(=O)(NCc1ccccn1)c1ccc(Br)s1,–,8.91 µM (active)
CCCCCc1c(C)nc(N2CCN(Cc3ccc4c(c3)OCO4)CC2)[nH]c1=O,-4.87% (inactive),–
CCC(C)(C)NC(=O)C(c1ccc(OC)cc1)N(C(=O)CCC(=O)Nc1cc(C)on1)c1ccc(OC)cc1OC (centres undefined),40.9% (inactive),–
Cc1ccc(C)c(NC(=O)NNC(=O)c2ccc3ccccc3c2O)c1,-19.3% (inactive),–
Cc1nonc1NC(=O)c1oc2ccccc2c1C,-0.26% (inactive),–

SMILES,"activity change, negative = inhibition",Potency
CCCCCc1ccc(-c2cn(Cc3ccc4ccccc4c3)nn2)cc1,-1.78% (inactive),–
O=C(CN1CCN(C(=O)C2CCCO2)CC1)Nc1c(Cl)cccc1Cl (centres undefined),6% (inactive),–
CCOC(=O)C1CCN(C(=O)COc2cccc3ccccc23)CC1,24.6% (inactive),–
CC(C)Oc1ccc(CCc2n[nH]c(=S)n2Cc2ccccc2)cc1,–,3.16 µM (active)
O=C1N=C(N2CCCC2)S/C1=C\c1cccc(Br)c1,26.8% (inactive),–
COc1cc(Br)c(-c2sc(Nc3ccccc3)n[n+]2-c2ccccc2)cc1OC,–,11.2 µM (active)
Cc1cccn2c(=O)c3cc(C(=O)NC4CCCCC4)sc3nc12,12.6% (inactive),–
CN(C)CCN(Cc1ccccc1)S(=O)(=O)c1csc(C(N)=O)c1,-20.5% (inactive),–
CCn1nc(C)c(CNC(=O)C2CCC(=O)N(Cc3cccc(F)c3)C2)c1C (centres undefined),2.01% (inactive),–
Cc1onc(-c2ccccc2)c1C(=O)NNC(=S)NC(=O)c1ccc(F)cc1,–,3.98 µM (active)
C/C(CCc1ccccc1)=N\NC(=O)c1ccc(CN2CCOCC2)cc1,-42.7% (inactive),–
Cc1ccc(CN2CCC(n3nccc3NC(=O)CCCc3ccccc3)CC2)o1,-40.9% (inactive),–
CC(NC(=O)c1ccco1)c1ccc2c(c1)OCO2 (centres undefined),-5.06% (inactive),–
CC(=O)c1ccc(N2CCN(C(=O)C3CCN(S(=O)(=O)c4ccc5c(c4)CC(C)N5C(=O)C4CC4)CC3)CC2)cc1 (centres undefined),42.1% (inactive),–
CCOC(=O)C1C(c2ccc(O)cc2)NC(=O)NC1(O)C(F)(F)F (centres undefined),1.82% (inactive),–
Cc1ccc(SC(CC(=O)c2ccc(C(C)(C)C)cc2)C(=O)O)cc1 (centres undefined),–,1.41 µM (active)
CC(C)n1c(-c2ccncc2)n[nH]c1=S,–,12.6 µM (active)
CCNS(=O)(=O)c1ccc(CCC(=O)N2CCN(c3ccc(OC)cc3)CC2)cc1,9.28% (inactive),–
NS(=O)(=O)c1ccccc1NC(=O)c1c(O)c2ccccc2[nH]c1=O,-12% (inactive),–
COc1cc(Cl)ccc1OCc1cc(C(=O)N2CC[C@@H]3CCCC[C@H]3C2)no1,11.1% (inactive),–
CCOCc1nnc(NC(=O)CCS(=O)(=O)Cc2ccccc2)s1,10.4% (inactive),–
CC(N=Cc1nc(-c2ccccc2)oc1O)c1ccccc1 (centres undefined),20.3% (inactive),–
COC(=O)Cn1cnc2scc(-c3ccc(C)c(C)c3)c2c1=O,32.1% (inactive),–
O=[N+]([O-])c1ccc(N/N=C/c2ccccc2)cc1,-1.85% (inactive),–
CC(=O)Nc1cccc(Nc2nc(-c3cccs3)nc3ccccc23)c1,6.54% (inactive),–
CC(O)CNCCOc1cccc(Oc2ccccc2)c1 (centres undefined),-10.9% (inactive),–

SMILES,"activity change, negative = inhibition",Potency
Cn1c(=O)[nH]c(=O)c2c1nc(N1CCN(C(c3ccccc3)c3ccccc3)CC1)n2CCO,27.7% (inactive),–
COc1ccc(O)c(C=Nc2cc(C)on2)c1,-0.282% (inactive),–
CCOC(=O)C1CCCN(CCSc2ccc(C)cc2)C1 (centres undefined),-23% (inactive),–
COCCn1c(-c2ccc(OC)c(OC)c2)nc2ccccc21,-28.3% (inactive),–
CC1(C)Cc2ccccc2-c2nc(CN3CCOCC3)[nH]c(=O)c21,-5.08% (inactive),–
Cc1ccc(Nc2nc(N)nc(CSc3nnc(C)s3)n2)cc1,21.9% (inactive),–
COc1ccc(NS(=O)(=O)c2ccc(NC(=S)NC(=O)CC(C)C)cc2)cc1,-31.3% (inactive),–
CC1(C)Cc2c(cnn2-c2cccc(F)c2)C(NC(=O)c2cc[n+]([O-])cc2)C1 (centres undefined),18.2% (inactive),–
CC(C)CNC(=S)NC(=O)c1ccc(Cl)cc1,–,3.98 µM (active)
Cc1cccc(CNS(=O)(=O)c2ccc(-c3cnc(C4CC4)o3)cc2)c1,-23.2% (inactive),–
CC(C)n1c(=O)[nH]c2cc(C(=O)Nc3ccccc3)ccc21,–,7.94 µM (active)
COc1cc(C(=S)NC2CCCCC2)ccc1O,-15.6% (inactive),–
COc1cccc(N2C(=O)CN(Cc3ccccc3)C2=S)c1,-4.86% (inactive),–
COc1ccc(-c2noc(-c3cccc(OC)c3OC)n2)cc1OC,16.6% (inactive),–
Cc1ccc(S(=O)(=O)N(C)CC(=O)NCCc2c[nH]c3ccccc23)cc1,35.1% (inactive),–
CCC(=O)Nc1ccc(C(=O)NNC(=O)c2ccc(Cl)cc2)cc1,10% (inactive),–
CCC1Sc2ccc(S(=O)(=O)CCC(=O)NCc3cccs3)cc2NC1=O (centres undefined),20.9% (inactive),–
CN1C(=O)c2ccc(C(=O)Nc3ccc(Br)cn3)cc2C1=O,10.1% (inactive),–
COc1cccc(-c2nnc(NC(=O)c3ccc(S(=O)(=O)N(CC(C)C)CC(C)C)cc3)o2)c1,–,0.282 µM (active)
CCCc1nnc(NC(=O)c2cccs2)s1,-40% (inactive),–
CN1CCN(Cc2c(C(=O)N3CCc4ccccc4C3)nc3ccc(Cl)cn23)CC1,-0.791% (inactive),–
COc1ccc(C(=O)NC2CCN(C(=O)Nc3ccc(F)cc3)CC2)cc1,-0.284% (inactive),–
Cn1c2c(c(=O)n(C)c1=O)CN(Cc1ccco1)CN2,0% (inactive),–
O=S(=O)(Nc1ccccc1Cl)c1cccc2nsnc12,-0.764% (inactive),–
O=C(N/N=C/c1ccccc1O)/C(=C/c1ccccc1)CCO,–,1.12 µM (active)
Oc1ccc2ccccc2c1N=Nc1nccs1,–,1.26 µM (active)

SMILES,"activity change, negative = inhibition",Potency
COc1ccccc1/C=C/C(=O)NC1CC2CCC1C2 (centres undefined),18.8% (inactive),–
COc1cc(/C=N/O)ccc1OCc1ccc([N+](=O)[O-])cc1,-23% (inactive),–
CC1COc2ccccc2N1C(=O)c1ccc(F)cc1 (centres undefined),24% (inactive),–
CC1(C)Cc2ccccc2-c2[nH]c(=S)[nH]c(=O)c21,–,17.8 µM (active)
CCOc1ccccc1NS(=O)(=O)c1cc2c3c(c1)C(C)C(=O)N3CCC2 (centres undefined),8.24% (inactive),–
O=C(Nc1nnc(C2=COCCO2)o1)c1ccc([N+](=O)[O-])s1,–,2.82 µM (active)
COc1ccc(C(=O)NC(=S)N2CCCCC2c2cccnc2)cc1OC (centres undefined),–,0.891 µM (active)
COc1ccccc1OCCn1c(SCC(N)=O)nc2ccccc21,17.5% (inactive),–
O=C(NC1CCC(O)CC1)c1ccccc1OCc1ccc(F)cc1 (centres undefined),4.09% (inactive),–
O=C(NC1CCCCC1)c1ccc2c(=O)n(CC3CCCO3)c(=O)[nH]c2c1 (centres undefined),-16.1% (inactive),–
COc1cccc(C(=O)Nc2nnc(S(=O)(=O)N3CCCCC3)s2)c1,12.4% (inactive),–
O=C(O)c1ccc(/C=N/Nc2nc(N3CCCCC3)nc(N3CCCCC3)n2)cc1,-42.2% (inactive),–
COc1cccc(NC(=O)COc2cc(C)cc3oc(=O)cc(C)c23)c1,4% (inactive),–
O=C(O)c1ccc(/C=N/NC(=S)NCc2ccccc2)cc1,-12% (inactive),–
O=C(CSc1cccc2cccnc12)N/N=C/c1cccnc1,–,7.08 µM (active)
NC(=O)c1c(NC(=O)c2ccccc2)sc2c1CCCC2,-16.4% (inactive),–
Cc1[nH]c(C)c(S(=O)(=O)N2CCN(c3cccc(C(F)(F)F)c3)CC2)c1C(=O)N1CCCCC1,-4.17% (inactive),–
CC(C)NC(=O)N1CCN(c2ccncc2S(=O)(=O)N2CCCCC2)CC1,8.85% (inactive),–
O=c1cc(-c2ccc(O)cc2)oc2c(-c3cc(-c4cc(=O)c5c(O)cc(O)cc5o4)ccc3O)c(O)ccc12,5.83% (inactive),–
Cc1ccc(OCc2n[nH]c(=S)n2-c2ccc(C)cc2)cc1,-0.176% (inactive),–
Cc1cccc(C)c1NC(=O)CS(=O)CC(=O)N1CCN(c2ccccc2)CC1 (centres undefined),-19.9% (inactive),–
Cc1ccc(NC(=O)c2oc(=O)c3ccccc3c2-c2ccccc2)c(C)c1,1.68% (inactive),–
CC(C)NC(=O)CCCn1c(=S)[nH]c2cc3c(cc2c1=O)OCO3,-17.2% (inactive),–
Cc1cc(Cl)c2oc(C(=O)NC(C)c3ccncn3)c(C)c2c1 (centres undefined),-22.4% (inactive),–
O=C1C(=O)N(CCCN2CCOCC2)C(c2ccc([N+](=O)[O-])cc2)/C1=C(\O)c1ccc2c(c1)OCCO2 (centres undefined),-5.32% (inactive),–
COc1ccc2[nH]c3nc(SCC(=O)NC4CC4)nnc3c2c1,-8.92% (inactive),–
